PubChem BioAssay (NCI)
Compounds without any hit were thinned out: in the full panel of roughly 83,000, 20% have a hit.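 Single-dose data. Exposure time 48 hours. Values below 10 considered active.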 Activity calls are given as the source filed them.

Columns and labels:
Test in all cases: NCI-60 one-dose screen, 48 h (100 = growth as untreated, 0 = no growth, -100 = all killed)
Settings in all cases: 10 µM
[1] = tested on: NCI-H23 lung
[2] = tested on: NCI-H226 lung
[3] = tested on: NCI-H322M lung
[4] = tested on: HOP-62 NSCLC
[5] = tested on: NCI-H460 lung
[6] = tested on: HOP-92 NSCLC
[7] = tested on: NCI-H522 lung
[8] = tested on: A549/ATCC NSCLC
[9] = tested on: 786-0 renal
[10] = tested on: COLO 205 colon

Measured: growth

Cc1ccc(C)c(S(=O)(=O)NC2c3ccccc3Oc3ccccc32)c1
inactive: [1] 98% | [2] 90.3% | [3] 88.3% | [4] 96.1% | [5] 105% | [6] 59.6% | [7] 31.6% | [8] 96.7% | [9] 88% | [10] 99.2%

COc1ccc(-c2cc(=O)n(-c3nc4ccccc4[nH]3)[nH]2)cc1OC
inactive: [1] 80.4% | [2] 85.1% | [3] 66.6% | [4] 71.6% | [5] 41.4% | [6] 17.4% | [7] 49.2% | [8] 59% | [9] 83% | [10] 113%

COc1ccc(Nc2nc(NCc3ccccc3)c3ccccc3n2)cc1
active: [2] 6.99% | [4] -48% | [5] 3.09% | [6] -4.85%
inactive: [1] 77.3% | [3] 41.1% | [7] 50.1% | [8] 21.9% | [9] 33.9% | [10] 43.6%

Nc1nc2c(ncn2C2OC3COP(=O)(O)OC4C(COP(=O)(O)OC2C3O)OC(n2cnc3c(N)ncnc32)C4O)c(=O)[nH]1 (centres undefined)
inactive: [1] 106% | [2] 75.6% | [3] 105% | [4] 94% | [5] 108% | [6] 109% | [7] 103% | [8] 109% | [9] 103% | [10] 98.1%

CCCCCc1cc[n+](CC(=O)c2ccc(Cl)cc2)cc1
inactive: [1] 81.5% | [2] 90.8% | [3] 85.3% | [4] 92.7% | [5] 98.5% | [6] 78% | [7] 72.1% | [8] 91.3% | [9] 76.2% | [10] 80.5%

CCN(Cc1ccccc1)C1CCN(Cc2cc(Br)ccc2O)CC1
active: [6] 5.9% | [10] -20.6%
inactive: [1] 41.3% | [2] 63.4% | [3] 88.8% | [4] 58.1% | [5] 49.6% | [7] 61% | [8] 58.9% | [9] 62.7%

CC1(C)Cc2c(cn(Cc3ccccc3)c2-c2ccccc2)-c2oncc21
inactive: [1] 96.7% | [2] 92.2% | [3] 126% | [4] 107% | [5] 113% | [6] 67.8% | [7] 90.1% | [8] 86.2% | [9] 97.5% | [10] 103%

COc1ccc(-c2nc(-c3nc4ccc(C)cc4[nH]3)c3ccccn23)cc1
active: [6] -2.51%
inactive: [1] 69.3% | [2] 57.9% | [3] 50.3% | [4] 52% | [5] 52.1% | [7] 38.8% | [8] 24.2% | [9] 78.3% | [10] 61.1%

CCc1nn2c(-c3ccccc3)c(-c3cc(OC)c(OC)c(OC)c3)nc2s1
inactive: [1] 98.3% | [2] 84.6% | [3] 82.4% | [4] 98.7% | [5] 88.3% | [6] 49.8% | [7] 70.9% | [8] 92.1% | [9] 76.5% | [10] 84.9%

O=S(=O)(NCl)c1ccccc1
inactive: [1] 104% | [2] 110% | [3] 88.1% | [4] 110% | [5] 105% | [6] 108% | [7] 99.6% | [8] 94.7% | [9] 95.9% | [10] 113%

COc1cccc(C(=O)N(c2ccc(F)c(F)c2)C(C(=O)NC(C)(C)C)c2cc3c(C)cc(C)cc3nc2Cl)c1 (centres undefined)
inactive: [1] 66% | [2] 65.7% | [3] 84.7% | [4] 86.6% | [5] 64.1% | [6] 47% | [7] 61.6% | [8] 52.8% | [9] 76.6% | [10] 70.2%

O=C(c1ccccc1)C(Nc1ccccc1)c1ccccc1 (centres undefined)
inactive: [1] 84.5% | [2] 82.7% | [3] 85.4% | [4] 83.5% | [5] 98.1% | [6] 78.6% | [7] 67.7% | [8] 87.4% | [9] 97.3% | [10] 98.7%

COc1ccc(C(=O)/C=C/c2cc(-c3ccc(OC)c(OC)c3)n[nH]2)cc1OC
inactive: [2] 58%
active: [1] 8.17% | [3] -13.5% | [4] -33.5% | [5] -42.2% | [6] -59.3% | [7] -89.4% | [8] -12.8% | [9] -64.2% | [10] -60.7%

C#CCNCCCN1C(=O)c2ccc3c4c(ccc(c24)C1=O)C(=O)N(CCCNCC#C)C3=O
active: [1] -45% | [2] -48.6% | [3] -94.4% | [4] -67.8% | [5] -78.5% | [6] -26.3% | [7] -78.4% | [8] -72.3% | [9] -56.9% | [10] -86.7%

CCOC(=O)c1ccc(N(C=O)CCC(=O)CCl)cc1
active: [5] 4.12% | [6] -7.96% | [7] -71.9% | [9] 2.2% | [10] -9.81%
inactive: [1] 19.5% | [2] 36.2% | [3] 75.6% | [4] 29.8% | [8] 12.3%

CCN(CC)CC(O)Cc1ccc(OC)cc1 (centres undefined)
inactive: [1] 108% | [2] 99.5% | [3] 121% | [4] 104% | [5] 117% | [6] 108% | [7] 97.8% | [8] 104% | [9] 100% | [10] 109%

COc1ccc(-c2nc3sc(-c4ccccc4)c(-c4ccccc4)n3c2/C=C/c2ccc(F)cc2)cc1
inactive: [1] 97% | [2] 107% | [3] 103% | [4] 95.9% | [5] 92.9% | [6] 94.5% | [7] 106% | [8] 83.8% | [9] 100% | [10] 99.6%

Cc1ccc(Cl)cc1Nc1nc(C(F)(F)F)ccc1C(=O)N/N=C/c1c(Cl)cccc1Cl
active: [1] 6.65% | [2] -40.5% | [4] 7.32% | [6] -31% | [7] -16.7% | [8] -9.23% | [9] -32.6% | [10] -51.5%
inactive: [3] 17.8%

COc1cc(-c2c(C#N)c(N)n3c(nc4ccccc43)c2C#N)cc(Br)c1OC
active: [6] -20.7% | [8] 4.73%
inactive: [1] 59.2% | [2] 27.8% | [3] 70.9% | [4] 74.5% | [7] 39.8% | [9] 22.2% | [10] 55.1%

CCCc1c(C)nc2scc(-c3ccc(Cl)cc3)n2c1=O
inactive: [1] 100% | [3] 102% | [4] 88.9% | [6] 92.5% | [7] 94.3% | [8] 104% | [9] 101% | [10] 103%
active: [2] -100%

CC(C)/C(=N/O)c1ccccc1
inactive: [1] 103% | [2] 104% | [3] 133% | [4] 116% | [6] 91.3% | [7] 90.8% | [8] 111% | [9] 88.2% | [10] 115%

COc1cc(-c2nc3ccccc3[nH]2)ccc1OCC(=O)N=Nc1c(O)[nH]c2ccccc12
inactive: [1] 90% | [2] 105% | [3] 96% | [4] 99.6% | [6] 78.1% | [7] 80.1% | [8] 105% | [9] 97.8% | [10] 74.6%

Cc1ccc(-n2nnc3c(sc4ccccc43)c2=O)cc1
inactive: [1] 70.3% | [2] 46.9% | [3] 38.8% | [4] 31.6% | [7] 58.6% | [8] 35.3% | [9] 24.4% | [10] 44%
active: [6] 6.27%

Cc1ccc(-c2cc(C(=O)Nc3ccc(S(=O)(=O)N4CCCCC4)cc3)[nH]n2)c(O)c1
inactive: [1] 55.4% | [2] 76.5% | [3] 89.3% | [4] 90.7% | [6] 56.1% | [7] 72.1% | [8] 52.2% | [9] 62.3% | [10] 55.3%

Cc1nc(N)sc1Sc1nc2ccc(Cl)cc2c(=O)n1-c1ccc(Oc2ccccc2)cc1
inactive: [1] 74% | [2] 86.4% | [3] 111% | [4] 116% | [6] 74.4% | [7] 85.3% | [8] 70.2% | [9] 68.5% | [10] 102%

Nc1cc2c(cc1Cl)-c1ccc(Cl)cc1C2=O
inactive: [1] 98.3% | [2] 105% | [3] 103% | [4] 90.2% | [6] 78.1% | [7] 90.3% | [8] 85.7% | [9] 103% | [10] 95.1%

NC(=O)C1CCCN(Cc2c[nH]c3ccccc23)C1 (centres undefined)
inactive: [1] 95.8% | [2] 84.5% | [3] 98.5% | [4] 91.1% | [6] 96.2% | [7] 84.6% | [8] 96.4% | [9] 105% | [10] 104%

CC(C)(C)c1ccc(OCCCCCCN2CCNCC2)cc1
active: [9] -50.7% | [10] -66.7%
inactive: [1] 61.5% | [2] 73.4% | [3] 85.1% | [4] 67.8% | [6] 16.8% | [7] 66.2% | [8] 55.1%
